According to publication PMC5540273 (PLoS ONE, 2017):

What was measured:
Details in all cases: concentration: 1 μM, replicates: in singlicate; n = 1
[1] = test system: TLK1
[2] = test system: TLK2
[3] = test system: TNIK
[4] = test system: TNK1
[5] = test system: TNK2
[6] = test system: TNNI3K
[7] = test system: T1, TRKA
T1 construct: gene NTRK1

[8] = test system: TRKB
[9] = test system: T2, TRKC
T2 construct: gene NTRK3

[10] = test system: TRPM6
[11] = test system: TSSK1B
[12] = test system: TSSK3
[13] = test system: TTK
[14] = test system: TXK
[15] = test system: TYK2(JH1domain-catalytic)
[16] = test system: TYK2(JH2domain-pseudokinase)
[17] = test system: TYRO3
[18] = test system: ULK1
[19] = test system: ULK2
[20] = test system: ULK3
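Note: KINOMEscan kinase panel screen.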

Row | Compound | %Inh [1] [%] | %Inh [2] [%] | %Inh [3] [%] | %Inh [4] [%] | %Inh [5] [%] | %Inh [6] [%] | %Inh [7] [%] | %Inh [8] [%] | %Inh [9] [%] | %Inh [10] [%] | %Inh [11] [%] | %Inh [12] [%] | %Inh [13] [%] | %Inh [14] [%] | %Inh [15] [%] | %Inh [16] [%] | %Inh [17] [%] | %Inh [18] [%] | %Inh [19] [%] | %Inh [20] [%]
1 | Nc1cccc(-c2ccc3c(N)n[nH]c3c2)n1 [GSK2192730] | 33 | 21 | 24 | 0 | 0 | 0 | 0 | 0 | 0 | 18 | 0 | 10 | 6 | 17 | 12 | 17 | 0 | 5 | 0 | 18
2 | Cn1cncc1-c1cc2c(Nc3ccc(OCc4ccccc4)cc3)ncnc2cn1 [GW281179] | 18 | 0 | 0 | 1 | 20 | 11 | 0 | 37 | 0 | 12 | 18 | 10 | 7 | 21 | 96.8 | 27 | 0 | 0 | 0 | 0
3 | COC(=O)C(Cc1ccccc1)NC(=O)NC1CCN(c2ccnc(Nc3ccc(F)cc3)n2)C1 (centres unmarked) [GSK1379714] | 10 | 0 | 6 | 0 | 4 | 0 | 98.2 | 23 | 25 | 0 | 0 | 21 | 0 | 0 | 33 | 19 | 0 | 0 | 0 | 0
4 | Nc1nccc(-c2c(-c3ccc(F)cc3)ncn2C2CCN(Cc3ccccc3)CC2)n1 [SB-219980] | 0 | 0 | 96.5 | 35 | 10 | 0 | 0 | 0 | 0 | 0 | 0 | 0 | 0 | 0 | 7 | 49 | 15 | 31 | 0 | 22
5 | O=C1NC(=O)C(c2ccc(Cl)cc2)=C1Nc1ccc(O)cc1 [SB-340867] | 10 | 0 | 0 | 46 | 0 | 0 | 0 | 5 | 0 | 9 | 0 | 0 | 100 | 18 | 0 | 0 | 0 | 0 | 0 | 10
6 | Cn1cncc1C(=O)NC1CCN(c2ccnc(Nc3ccc(F)cc3)n2)C1 (centres unmarked) [GSK1379717] | 18 | 0 | 0 | 0 | 10 | 0 | 0 | 17 | 48 | 31 | 6 | 0 | 0 | 100 | 13 | 20 | 0 | 6 | 0 | 17
7 | COc1ccc(Nc2nccc(N3CCC(NC(=O)C(C)c4ccc(Cl)cc4)CC3)n2)cc1 (centres unmarked) [GSK1379812] | 7 | 0 | 0 | 0 | 8 | 2 | 49 | 0 | 0 | 0 | 0 | 53 | 0 | 0 | 0 | 0 | 0 | 0 | 0 | 0
8 | CC(C)c1ccc(O)cc1Nc1ccnc2ccc(C(F)(F)F)cc12 [GW482059] | 0 | 0 | 0 | 0 | 0 | 71 | 12 | 11 | 37 | 1 | 0 | 3 | 2 | 19 | 23 | 0 | 0 | 20 | 0 | 8
9 | CS(=O)(=O)CCNCc1nc(-c2ccc3ncnc(Nc4ccc5c(cnn5Cc5ccccc5)c4)c3c2)cs1.Cl.Cl [GW569716] | 0 | 0 | 0 | 0 | 18 | 0 | 0 | 73 | 40 | 0 | 0 | 1 | 3 | 3 | 22 | 57 | 0 | 0 | 0 | 0
10 | COc1ccc(Nc2nccc(N3CCC(NC(=O)c4cc5ccccc5s4)C3)n2)cc1 (centres unmarked) [GSK1379738] | 3 | 0 | 0 | 11 | 18 | 0 | 60 | 32 | 0 | 39 | 0 | 19 | 0 | 67 | 9 | 26 | 0 | 5 | 0 | 14
11 | CNc1nc(-c2ccc3c(N)n[nH]c3c2)cc(N2C[C@@H](C(=O)Nc3ccccc3)CC[C@H]2C)n1 [GSK2298859] | 0 | 0 | 0 | 0 | 3 | 0 | 77 | 2 | 0 | 0 | 0 | 6 | 21 | 10 | 22 | 13 | 0 | 0 | 0 | 0
12 | COC(=O)c1cccc(NC(=O)NC2CCN(c3ccnc(Nc4ccc(F)cc4)n3)C2)c1 (centres unmarked) [GSK1379725] | 0 | 0 | 0 | 0 | 17 | 2 | 9 | 58 | 82 | 0 | 0 | 3 | 0 | 0 | 0 | 23 | 0 | 15 | 0 | 12
13 | COc1cccc(CNC(=O)NC2CCN(c3ccnc(Nc4ccc(F)cc4)n3)C2)c1 (centres unmarked) [GSK1379723] | 0 | 0 | 0 | 0 | 16 | 4 | 0 | 0 | 5 | 0 | 1 | 16 | 17 | 100 | 20 | 22 | 17 | 19 | 1 | 4
14 | CC(C)c1cc(-c2ccc3c(N)n[nH]c3c2)nc(N)n1 [GSK2250882] | 2 | 0 | 14 | 0 | 14 | 0 | 0 | 0 | 0 | 0 | 6 | 20 | 10 | 0 | 20 | 2 | 0 | 6 | 0 | 9
15 | Cl.Cl.Cl.N#Cc1ccc(CCNc2nccc(-c3cccc(CN4CCNCC4)c3)n2)cc1 [GSK2137462] | 9 | 3 | 3 | 4 | 5 | 18 | 56 | 0 | 0 | 0 | 0 | 5 | 14 | 2 | 0 | 0 | 23 | 11 | 12 | 2
16 | COC(=O)c1cccc(NC(=O)NC2CCN(c3ccnc(Nc4ccc(OC)cc4)n3)C2)c1 (centres unmarked) [GSK1379746] | 0 | 0 | 0 | 0 | 12 | 0 | 34 | 71 | 86 | 11 | 13 | 7 | 0 | 8 | 33 | 51 | 0 | 0 | 3 | 9
17 | CC(=O)c1c(C)c2cnc(Nc3ccn(C)n3)nc2n(C2CCCC2)c1=O | 1 | 0 | 0 | 54 | 24 | 16 | 29 | 0 | 0 | 0 | 16 | 0 | 52 | 0 | 0 | 0 | 0 | 0 | 6 | 0
18 | CCCCc1nn2ncccc2c1-c1ccnc(NC2CC2)n1 [GW684374] | 15 | 7 | 0 | 0 | 0 | 0 | 0 | 6 | 0 | 25 | 0 | 9 | 0 | 0 | 6 | 32 | 0 | 0 | 0 | 0
19 | O=C(Nc1n[nH]c2nc(-c3cccs3)c(Br)cc12)C1CC1 [SB-735297] | 5 | 0 | 17 | 33 | 0 | 98.6 | 6 | 41 | 17 | 18 | 0 | 0 | 0 | 22 | 9 | 0 | 12 | 0 | 6 | 3
